Assay results reported in the supplement of paper PMC6522484.
± gives the standard deviation of the averaged measurements.

Tests used:
[1] = test system: DLD1; test: cell viability (CellTiter-Glo) relative to plate median (fraction of plate median); higher = more viable cells; settings: 5 µM; treatment time 24 h; reporter: 7TFP
In short: (§1)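 Per-well firefly luciferase or CellTiterGlo luminescence, normalised to the plate median, is what is reported. It was measured in colorectal cancer cells with stable lentiviral TCF/Wnt firefly luciferase reporters after a 24 h treatment with library compounds at a final 5 µM. The mean of two independent replicates is given.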

[2] = test system: HCT116; test: as above; settings: 5 µM; treatment time 24 h; reporter: TCF4/Wnt
In short: as §1

[3] = test system: SW480; test: as above; settings: 5 µM; treatment time 24 h; reporter: 7TFP
In short: as §1

[4] = test system: DLD1; test: TCF/Wnt firefly luciferase reporter signal relative to plate median (fraction of plate median); higher = higher Wnt reporter signal; settings: 5 µM; treatment time 24 h; reporter: 7TFP
In short: as §1

[5] = test system: SW480; test: as above; settings: 5 µM; treatment time 24 h; reporter: 7TFP
In short: as §1

SMILES	cell viability [1]	cell viability [2]	cell viability [3]	TCF/Wnt firefly luciferase reporter signal [4]	TCF/Wnt firefly luciferase reporter signal [5]
CCN1C[C@]2(OC(=O)c3ccccc3NC(C)=O)CC[C@H](OC)[C@@]34[C@@H]2C[C@@H]([C@@H]13)[C@@]1(O)C[C@H](OC)[C@H]2C[C@@H]4[C@]1(O)[C@H]2OC	0.987 ± 0.033	0.988 ± 0.032	0.9965 ± 0.005	0.905 ± 0.083	0.98 ± 0.057
NCCc1ccc(O)cc1	0.964 ± 0.11	0.93 ± 0.03	0.953 ± 0.036	0.993 ± 0.15	1.07 ± 0.014
C[C@@H]1C[C@H](C)C[C@H](C)[C@@H](O)CC(=O)O[C@H]([C@@H]2CCC[C@H]2C(=O)O)C/C=C/C=C(/C#N)[C@H](O)[C@@H](C)C1 [Borrelidin]	0.894 ± 0.067	0.817 ± 0.18	1.01 ± 0.02	0.989 ± 0.059	1.06 ± 0.095
C/C(=C\c1csc(C)n1)[C@@H]1C[C@@H]2O[C@@H]2CCC[C@H](C)[C@H](O)[C@@H](C)C(=O)C(C)(C)[C@@H](O)CC(=O)O1 [Epothilone A]	1.09 ± 0.021	0.464 ± 0.073	1.14 ± 0.099	0.732 ± 0.076	0.8595 ± 0.0078
CC1(C)C(=O)C=C[C@]2(C)[C@H]3CC[C@@]4(C)[C@H](c5ccoc5)OC(=O)[C@H]5O[C@]54[C@]3(C)[C@H](O)C[C@@H]12	1.01 ± 0.12	1.08 ± 0.028	0.989 ± 0.016	0.904 ± 0.028	0.972 ± 0.097
CCCC(C)(COC(N)=O)COC(=O)NC(C)C (stereo not given)	1.06 ± 0.014	0.994 ± 0.14	0.97 ± 0.0042	0.887 ± 0.088	0.992 ± 0.082
C[C@@H]1CC[C@]2(NC1)O[C@H]1C[C@H]3[C@@H]4CC=C5C[C@@H](O)CC[C@]5(C)[C@H]4CC[C@]3(C)[C@H]1[C@@H]2C	0.943 ± 0.011	0.904 ± 0.035	0.957 ± 0.044	0.963 ± 0.037	0.978 ± 0.016
C=C(C)c1cc2cc(C(C)=O)c(O)cc2o1	1.14 ± 0.13	1.06 ± 0.071	1.07 ± 0.057	1.21 ± 0.29	1.12 ± 0.085
C/C=C\C(=O)O[C@@H]1C[C@H]2O[C@@H]3C=C(C)C(=O)C[C@]3(C)[C@]1(C)[C@]21CO1 [Trichothecin]	0.922 ± 0.018	0.807 ± 0.025	0.945 ± 0.023	0.733 ± 0.1	0.832 ± 0.067
N[C@@H]1C[C@H]1c1ccccc1.N[C@H]1C[C@@H]1c1ccccc1	1.02 ± 0.059	0.959 ± 0.0042	0.956 ± 0.033	1.05 ± 0.17	0.892 ± 0.12
O=[N+]([O-])c1cc([As](=O)(O)O)ccc1O	1.07 ± 0.14	1.07 ± 0.14	1.075 ± 0.0071	1.01 ± 0.19	0.959 ± 0.1
Nc1ncn[nH]1	0.973 ± 0.067	1.09 ± 0.11	1 ± 0.029	0.957 ± 0.089	0.978 ± 0.012
CCOC(=O)C1C(C=C(C)C)C1(C)C (stereo not given)	0.913 ± 0.11	0.961 ± 0.038	0.932 ± 0.05	0.906 ± 0.064	1.02 ± 0.035
COC1=C[C@@H]2[C@@H]3Cc4ccc(OC)c(O)c4[C@]2(CCN3C)CC1=O	0.973 ± 0.0085	0.925 ± 0.017	0.987 ± 0.033	1.03 ± 0.11	0.997 ± 0.16
